This note sets out measurements from PubChem BioAssay AID1211 (NMMLSC, 2008).

Values without a mark were called inactive. Calls of active or inactive are those of the source. The rule behind the calls is not given here.

Estrogen receptor (Homo sapiens), sequence (P03372 whole entry, looked up): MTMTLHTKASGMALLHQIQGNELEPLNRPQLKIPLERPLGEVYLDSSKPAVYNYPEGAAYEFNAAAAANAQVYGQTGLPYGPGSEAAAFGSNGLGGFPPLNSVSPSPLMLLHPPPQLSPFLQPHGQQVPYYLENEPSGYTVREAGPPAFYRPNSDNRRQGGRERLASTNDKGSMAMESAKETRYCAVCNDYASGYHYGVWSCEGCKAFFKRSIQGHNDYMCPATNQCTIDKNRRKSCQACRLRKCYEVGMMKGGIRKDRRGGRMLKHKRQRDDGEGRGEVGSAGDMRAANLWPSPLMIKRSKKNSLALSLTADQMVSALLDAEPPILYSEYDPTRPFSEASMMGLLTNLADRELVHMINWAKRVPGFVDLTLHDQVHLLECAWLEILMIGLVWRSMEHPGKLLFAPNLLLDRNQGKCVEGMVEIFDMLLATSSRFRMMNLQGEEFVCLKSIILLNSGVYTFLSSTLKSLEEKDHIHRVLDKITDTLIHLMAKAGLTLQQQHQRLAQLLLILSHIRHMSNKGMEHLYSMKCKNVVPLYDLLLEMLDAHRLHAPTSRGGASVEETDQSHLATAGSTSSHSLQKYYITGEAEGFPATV

The experiment has as its target Estrogen receptor (Homo sapiens) (UniProt P03372). Briefly: displacement of fluorescent estrogen from ERalpha – cell-based, Cos7 ERalpha-GFP, flow cytometry, primary screen (AID 1211).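 Note: 0% = DMSO vehicle wells and 100% = no E2-Alexa633 signal left.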 To be noted: fluorescent ligand competition, at 10 µM, stronger effect = higher value. Background: A flow cytometer gives signals particle by particle.
For the molecule `COc1ccc2[nH]c3c(c2c1)CCNC3C1CC=C(C)CC1` (stereo unspecified), the inhibition of ligand binding is 0%.

`CCOc1ccc(NS(=O)(=O)c2ccc3c(c2)[C@H]2C=CC[C@H]2[C@@H](c2ccc(C(=O)O)cc2)N3)cc1`: the inhibition of ligand binding is 66% (active).

For the molecule `COc1cc(/C=N/N2CCN(C3c4ccccc4-c4ccccc43)CC2)cc(OC)c1O`, the inhibition of ligand binding was 0%.

As to `Cc1ccccc1-n1nc(-c2ccc(N)cc2)cc1N`, the inhibition of ligand binding was 7%.

As for `COc1ccc2[nH]c3c(c2c1)CCNC3=O`, the inhibition of ligand binding was 21%.

Turning to `COC(=O)c1ccc(C2Nc3ccc(/C(C)=N/NC(=O)C(OC)c4ccccc4)cc3C3C=CCC32)cc1` (stereo unspecified), the inhibition of ligand binding is 0%.

On to `COc1ccc(C2CC(c3ccccc3)=NN2C(=O)CSc2nccc(=O)[nH]2)cc1` (stereo unspecified), for which the inhibition of ligand binding is 20%.

`COc1cc2c(cc1OC)CC(C)(C)N(Cc1ccco1)C2`: the inhibition of ligand binding is 0%.

For `COc1ccc(C2(CNCC(N)=O)CCCC2)cc1OC`, the inhibition of ligand binding was 10%.

On to `CC1(C)CC(=O)C=C(NC2CC(C)(C)NC(C)(C)C2)C1`, for which the inhibition of ligand binding was 0%.

As to `Fc1ccc2c(c1)C1C=CCC1C(c1cc3c(cc1Br)OCO3)N2` (stereo unspecified), the inhibition of ligand binding is 84% (active).

With `Cc1ccc(S(=O)(=O)Cc2ccc(C(=O)O)o2)cc1`, the inhibition of ligand binding was 34%.

For the molecule `CCCOc1cc(OCCC)c2c3c(c(=O)oc2c1)CCCC3`, the inhibition of ligand binding was 3%.

For the molecule `O=C(O)c1ccc2c(c1)C1C=CCC1C(c1cc3c(cc1Br)OCO3)N2` (stereo unspecified), the inhibition of ligand binding is 79% (active).

Turning to `COc1cccc(NS(=O)(=O)c2ccc3c(c2)C2C=CCC2C(c2ccc(C(=O)O)cc2)N3)c1` (stereo unspecified), the inhibition of ligand binding is 37%.

As for `COc1ccc(NS(=O)(=O)c2ccc3c(c2)[C@H]2C=CC[C@H]2[C@@H](c2ccc(C(=O)O)cc2)N3)cc1`, the inhibition of ligand binding was 100% (active).
